The source of these data is article PMC7862700, “An all-to-all approach to the identification of sequence-specific readers for epigenetic DNA modifications on cytosine”.

Holding throughout (test): DAPPL (digital affinity profiling via proximity ligation, sequencing); 10 mM Tris-HCl pH 7.5, 50 mM NaCl, 1 mM DTT, 4% glycerol, room temperature, 30 min; GST-TFs on glutathione beads, 16-mer random dsDNA library, 0.1% formaldehyde crosslink after washing; high values mean tight binding
In one test the target is T1, FLI1 (Homo sapiens, UniProt Q01543 1-452).
T1 sequence: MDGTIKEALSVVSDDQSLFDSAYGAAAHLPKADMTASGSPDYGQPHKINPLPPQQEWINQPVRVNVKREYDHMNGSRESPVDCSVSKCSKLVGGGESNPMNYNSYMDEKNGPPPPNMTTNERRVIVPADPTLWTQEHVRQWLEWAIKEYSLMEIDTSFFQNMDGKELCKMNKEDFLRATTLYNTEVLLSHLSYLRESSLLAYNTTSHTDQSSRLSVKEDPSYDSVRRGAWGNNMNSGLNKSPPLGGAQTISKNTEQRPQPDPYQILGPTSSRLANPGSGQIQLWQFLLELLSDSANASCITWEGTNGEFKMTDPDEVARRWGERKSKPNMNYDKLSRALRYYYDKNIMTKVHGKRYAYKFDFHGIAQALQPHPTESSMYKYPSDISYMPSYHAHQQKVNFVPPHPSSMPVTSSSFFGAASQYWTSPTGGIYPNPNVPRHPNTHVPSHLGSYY
Particulars: protein: recombinant; tags: N-terminal GST; dsDNA, one strand shown. The gist of the method:
(§1)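 Pools were built from human transcription factors expressed in yeast as GST fusions, captured on glutathione beads and DNA-barcoded, along with a tag-only sample. Incubation with 200 nmole of a 16-mer random double-stranded DNA library lasted 30 min at room temperature in Tris/NaCl/DTT/glycerol buffer, and was followed by washing, 0.1% formaldehyde crosslinking, proximity ligation, PCR amplification and Illumina NextSeq500 sequencing. Binding signal is the quotient of each hexamer's read frequency for a factor and its frequency for the tag-only sample.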

A further test has as its target T2, ELK1 (Homo sapiens, UniProt P19419 1-428).
T2 sequence: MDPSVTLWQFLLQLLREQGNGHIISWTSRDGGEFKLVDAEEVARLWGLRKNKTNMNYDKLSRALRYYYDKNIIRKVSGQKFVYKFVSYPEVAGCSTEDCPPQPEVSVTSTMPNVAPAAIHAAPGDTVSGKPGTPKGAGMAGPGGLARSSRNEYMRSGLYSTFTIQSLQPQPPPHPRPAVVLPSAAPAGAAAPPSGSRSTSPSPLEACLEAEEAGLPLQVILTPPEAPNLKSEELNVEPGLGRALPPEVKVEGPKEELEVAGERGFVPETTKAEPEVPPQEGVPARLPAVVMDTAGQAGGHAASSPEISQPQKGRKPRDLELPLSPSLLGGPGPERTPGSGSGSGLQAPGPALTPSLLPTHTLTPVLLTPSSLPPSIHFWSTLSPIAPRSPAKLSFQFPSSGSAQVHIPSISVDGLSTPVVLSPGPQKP
Particulars: protein: recombinant; tags: N-terminal GST; dsDNA, one strand shown. The gist of the method: as §1

A further test has as its target T3, GABPA (Homo sapiens, UniProt Q06546 1-454).
T3 sequence: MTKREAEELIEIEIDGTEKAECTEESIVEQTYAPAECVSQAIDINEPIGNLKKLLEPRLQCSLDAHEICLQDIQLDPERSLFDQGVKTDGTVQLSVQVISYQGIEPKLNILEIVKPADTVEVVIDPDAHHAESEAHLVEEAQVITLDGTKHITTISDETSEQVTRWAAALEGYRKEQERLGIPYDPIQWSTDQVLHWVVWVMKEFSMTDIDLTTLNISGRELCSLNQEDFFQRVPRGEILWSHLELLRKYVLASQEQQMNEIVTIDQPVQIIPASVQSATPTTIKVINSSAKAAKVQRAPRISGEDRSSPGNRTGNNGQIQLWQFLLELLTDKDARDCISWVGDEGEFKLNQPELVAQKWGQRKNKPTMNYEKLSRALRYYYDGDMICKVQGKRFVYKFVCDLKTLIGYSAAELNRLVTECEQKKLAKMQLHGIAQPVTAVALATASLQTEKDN
Particulars: protein: recombinant; tags: N-terminal GST; dsDNA, one strand shown. The method, boiled down: as §1

A further test concerns the target T4, ERG (Homo sapiens, UniProt P11308 1-479).
T4 sequence: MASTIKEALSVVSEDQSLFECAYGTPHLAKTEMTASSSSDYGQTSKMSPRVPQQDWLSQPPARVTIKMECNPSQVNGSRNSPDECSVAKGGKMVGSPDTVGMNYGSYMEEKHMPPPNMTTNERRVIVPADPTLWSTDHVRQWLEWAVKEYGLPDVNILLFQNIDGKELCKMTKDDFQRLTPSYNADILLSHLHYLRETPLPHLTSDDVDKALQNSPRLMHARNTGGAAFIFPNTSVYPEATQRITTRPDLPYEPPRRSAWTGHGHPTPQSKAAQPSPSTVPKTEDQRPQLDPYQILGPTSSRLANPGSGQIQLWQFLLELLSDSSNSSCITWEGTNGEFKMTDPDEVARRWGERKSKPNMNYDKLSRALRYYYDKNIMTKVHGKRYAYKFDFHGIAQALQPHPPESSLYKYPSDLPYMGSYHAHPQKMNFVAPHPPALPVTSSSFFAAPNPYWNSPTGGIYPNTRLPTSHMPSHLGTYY
Particulars: protein: recombinant; tags: N-terminal GST; dsDNA, one strand shown. The gist of the method: as §1

For another test, the target named is ELF1 (Homo sapiens, UniProt P32519 1-619). Particulars: protein: recombinant; tags: N-terminal GST; dsDNA, one strand shown. The method, boiled down: as §1
A further test concerns the target T5, EHF (Homo sapiens, UniProt Q9NZC4 1-300).
T5 sequence: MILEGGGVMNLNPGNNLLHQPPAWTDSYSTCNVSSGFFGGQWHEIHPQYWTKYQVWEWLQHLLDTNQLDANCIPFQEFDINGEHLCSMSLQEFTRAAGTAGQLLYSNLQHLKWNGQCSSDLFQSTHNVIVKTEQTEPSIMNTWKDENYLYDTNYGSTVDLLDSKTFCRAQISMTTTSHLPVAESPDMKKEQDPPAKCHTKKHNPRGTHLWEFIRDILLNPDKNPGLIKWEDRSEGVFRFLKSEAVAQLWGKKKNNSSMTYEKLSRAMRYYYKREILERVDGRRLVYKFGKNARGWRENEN
Particulars: protein: recombinant; tags: N-terminal GST; dsDNA, one strand shown. The method, boiled down: as §1

The target of a further test is SPI1 (Homo sapiens, UniProt P17947 1-270). Particulars: protein: recombinant; tags: N-terminal GST; dsDNA, one strand shown. The method, boiled down: as §1
The target of another test is SPIB (Homo sapiens, UniProt Q01892 1-262). Particulars: protein: recombinant; tags: N-terminal GST; dsDNA, one strand shown. The gist of the method:
as §1

For another test, the target named is T6, ELK3 (Homo sapiens, UniProt P41970 1-407).
T6 sequence: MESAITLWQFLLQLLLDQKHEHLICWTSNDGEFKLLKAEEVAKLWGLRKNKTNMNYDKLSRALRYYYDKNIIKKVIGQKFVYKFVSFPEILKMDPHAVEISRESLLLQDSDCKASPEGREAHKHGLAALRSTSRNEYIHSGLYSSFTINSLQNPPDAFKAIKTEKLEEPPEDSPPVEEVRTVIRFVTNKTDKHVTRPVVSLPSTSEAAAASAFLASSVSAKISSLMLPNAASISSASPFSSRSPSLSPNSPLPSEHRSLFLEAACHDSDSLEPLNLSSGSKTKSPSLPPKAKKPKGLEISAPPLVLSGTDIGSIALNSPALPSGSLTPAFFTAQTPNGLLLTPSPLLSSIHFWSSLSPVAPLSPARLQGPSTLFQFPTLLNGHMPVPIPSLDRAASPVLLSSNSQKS
Particulars: protein: recombinant; tags: N-terminal GST; dsDNA, one strand shown. The method, boiled down: as §1

Another test has as its target T7, FEV (Homo sapiens, UniProt Q99581 1-238).
T7 sequence: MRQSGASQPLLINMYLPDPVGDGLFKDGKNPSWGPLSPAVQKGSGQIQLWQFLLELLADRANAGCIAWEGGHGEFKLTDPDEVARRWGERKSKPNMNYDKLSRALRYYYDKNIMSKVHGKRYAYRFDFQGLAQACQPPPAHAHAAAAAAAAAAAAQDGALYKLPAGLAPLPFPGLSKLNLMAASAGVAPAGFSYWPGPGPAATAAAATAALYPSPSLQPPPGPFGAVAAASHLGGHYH
Particulars: protein: recombinant; tags: N-terminal GST; dsDNA, one strand shown. The gist of the method:
as §1

A further test concerns the target ETV5 (Homo sapiens, UniProt P41161 1-510). Particulars: protein: recombinant; tags: N-terminal GST; dsDNA, one strand shown. The gist of the method:
as §1

In a further test the target is HSF1 (Homo sapiens, UniProt Q00613 1-529). Particulars: protein: recombinant; tags: N-terminal GST; chain copies: 3; dsDNA, one strand shown. The gist of the method: as §1
The next test concerns the target T8, SPIC (Homo sapiens, UniProt Q8N5J4 1-248).
T8 sequence: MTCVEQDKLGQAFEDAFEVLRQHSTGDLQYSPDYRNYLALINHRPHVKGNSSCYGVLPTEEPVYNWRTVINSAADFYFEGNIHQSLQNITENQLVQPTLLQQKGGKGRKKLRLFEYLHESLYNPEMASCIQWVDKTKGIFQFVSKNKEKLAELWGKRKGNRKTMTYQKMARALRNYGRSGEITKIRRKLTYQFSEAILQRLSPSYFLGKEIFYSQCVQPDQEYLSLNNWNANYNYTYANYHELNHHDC
Particulars: protein: recombinant; tags: N-terminal GST; dsDNA, one strand shown. The gist of the method: as §1

The target in the next test is ELF4 (Homo sapiens, UniProt Q99607 1-663). Particulars: protein: recombinant; tags: N-terminal GST; dsDNA, one strand shown. The method, boiled down: as §1
The target in the next test is T9, ELK4 (Homo sapiens, UniProt P28324-2 1-405).
T9 sequence: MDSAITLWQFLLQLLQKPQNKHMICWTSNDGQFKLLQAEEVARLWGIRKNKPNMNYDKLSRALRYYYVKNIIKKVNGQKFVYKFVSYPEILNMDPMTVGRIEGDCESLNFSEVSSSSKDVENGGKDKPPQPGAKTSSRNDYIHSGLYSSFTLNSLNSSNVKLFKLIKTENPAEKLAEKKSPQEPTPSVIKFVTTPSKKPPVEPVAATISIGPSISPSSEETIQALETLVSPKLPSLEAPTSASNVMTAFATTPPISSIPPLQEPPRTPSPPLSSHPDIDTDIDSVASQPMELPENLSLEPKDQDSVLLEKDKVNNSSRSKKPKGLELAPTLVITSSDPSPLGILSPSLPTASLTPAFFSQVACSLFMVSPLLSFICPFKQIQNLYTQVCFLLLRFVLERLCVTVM
Particulars: protein: recombinant; tags: N-terminal GST; dsDNA, one strand shown. The gist of the method: as §1

For the next test, the target named is T10, ETV2 (Homo sapiens, UniProt O00321 1-342).
T10 sequence: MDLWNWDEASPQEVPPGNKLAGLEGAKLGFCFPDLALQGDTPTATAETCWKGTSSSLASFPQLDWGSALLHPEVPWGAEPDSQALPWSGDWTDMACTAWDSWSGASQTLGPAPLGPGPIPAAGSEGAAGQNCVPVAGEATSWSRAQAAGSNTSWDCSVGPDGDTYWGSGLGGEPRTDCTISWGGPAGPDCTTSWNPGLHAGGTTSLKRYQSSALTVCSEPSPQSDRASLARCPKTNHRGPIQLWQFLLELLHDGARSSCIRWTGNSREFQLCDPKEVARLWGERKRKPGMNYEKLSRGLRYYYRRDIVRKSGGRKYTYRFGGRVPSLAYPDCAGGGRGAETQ
Particulars: protein: recombinant; tags: N-terminal GST; dsDNA, one strand shown. The method, boiled down:
as §1

A further test concerns the target T11, ELF3 (Homo sapiens, UniProt P78545 1-371).
T11 sequence: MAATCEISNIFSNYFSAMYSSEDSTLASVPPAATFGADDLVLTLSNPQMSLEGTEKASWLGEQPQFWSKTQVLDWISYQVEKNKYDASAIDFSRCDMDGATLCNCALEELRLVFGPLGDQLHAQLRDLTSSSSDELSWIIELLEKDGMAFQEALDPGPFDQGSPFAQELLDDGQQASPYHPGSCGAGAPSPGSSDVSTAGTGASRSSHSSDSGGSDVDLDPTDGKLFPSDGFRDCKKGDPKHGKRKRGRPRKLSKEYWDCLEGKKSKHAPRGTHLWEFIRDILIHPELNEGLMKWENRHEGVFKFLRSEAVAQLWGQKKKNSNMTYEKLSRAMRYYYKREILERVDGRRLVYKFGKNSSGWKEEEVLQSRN
Particulars: protein: recombinant; tags: N-terminal GST; dsDNA, one strand shown. The gist of the method: as §1

For a further test, the target named is CRX (Homo sapiens, UniProt O43186 1-299). Particulars: protein: recombinant; tags: N-terminal GST; dsDNA, one strand shown. The method, boiled down: as §1
For the next test, the target named is ETV1 (Homo sapiens, UniProt P50549 1-477). Particulars: protein: recombinant; tags: N-terminal GST; dsDNA, one strand shown. The gist of the method: as §1
Sequence of ETV1 (P50549 whole entry): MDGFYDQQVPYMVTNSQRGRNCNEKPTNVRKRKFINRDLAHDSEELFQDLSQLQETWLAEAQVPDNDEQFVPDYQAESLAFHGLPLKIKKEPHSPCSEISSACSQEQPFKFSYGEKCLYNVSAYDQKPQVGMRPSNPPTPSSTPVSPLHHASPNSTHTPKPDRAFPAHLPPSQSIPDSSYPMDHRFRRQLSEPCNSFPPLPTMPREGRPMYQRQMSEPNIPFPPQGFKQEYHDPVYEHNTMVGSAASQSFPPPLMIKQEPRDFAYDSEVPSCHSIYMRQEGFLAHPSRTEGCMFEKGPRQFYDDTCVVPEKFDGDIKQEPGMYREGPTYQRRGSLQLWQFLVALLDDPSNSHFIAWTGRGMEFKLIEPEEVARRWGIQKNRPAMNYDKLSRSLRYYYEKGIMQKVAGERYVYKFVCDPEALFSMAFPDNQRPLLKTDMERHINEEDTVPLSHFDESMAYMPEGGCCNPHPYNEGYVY

Sequence of SPIB (Q01892 whole entry): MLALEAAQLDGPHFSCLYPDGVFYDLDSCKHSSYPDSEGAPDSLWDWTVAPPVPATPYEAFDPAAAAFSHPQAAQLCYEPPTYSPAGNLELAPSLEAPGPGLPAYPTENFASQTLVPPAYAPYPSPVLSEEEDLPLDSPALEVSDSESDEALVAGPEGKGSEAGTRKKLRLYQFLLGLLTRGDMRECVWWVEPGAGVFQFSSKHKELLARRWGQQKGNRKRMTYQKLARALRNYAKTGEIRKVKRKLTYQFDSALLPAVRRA
Sequence of CRX (O43186 whole entry): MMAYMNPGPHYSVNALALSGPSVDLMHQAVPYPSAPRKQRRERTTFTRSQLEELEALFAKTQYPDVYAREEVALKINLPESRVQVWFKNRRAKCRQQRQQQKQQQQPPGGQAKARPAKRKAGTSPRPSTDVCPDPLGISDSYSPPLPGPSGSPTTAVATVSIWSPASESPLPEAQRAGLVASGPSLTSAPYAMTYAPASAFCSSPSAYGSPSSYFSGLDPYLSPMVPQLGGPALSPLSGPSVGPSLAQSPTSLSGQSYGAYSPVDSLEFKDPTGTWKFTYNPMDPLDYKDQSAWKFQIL
Sequence of ELF1 (P32519 whole entry): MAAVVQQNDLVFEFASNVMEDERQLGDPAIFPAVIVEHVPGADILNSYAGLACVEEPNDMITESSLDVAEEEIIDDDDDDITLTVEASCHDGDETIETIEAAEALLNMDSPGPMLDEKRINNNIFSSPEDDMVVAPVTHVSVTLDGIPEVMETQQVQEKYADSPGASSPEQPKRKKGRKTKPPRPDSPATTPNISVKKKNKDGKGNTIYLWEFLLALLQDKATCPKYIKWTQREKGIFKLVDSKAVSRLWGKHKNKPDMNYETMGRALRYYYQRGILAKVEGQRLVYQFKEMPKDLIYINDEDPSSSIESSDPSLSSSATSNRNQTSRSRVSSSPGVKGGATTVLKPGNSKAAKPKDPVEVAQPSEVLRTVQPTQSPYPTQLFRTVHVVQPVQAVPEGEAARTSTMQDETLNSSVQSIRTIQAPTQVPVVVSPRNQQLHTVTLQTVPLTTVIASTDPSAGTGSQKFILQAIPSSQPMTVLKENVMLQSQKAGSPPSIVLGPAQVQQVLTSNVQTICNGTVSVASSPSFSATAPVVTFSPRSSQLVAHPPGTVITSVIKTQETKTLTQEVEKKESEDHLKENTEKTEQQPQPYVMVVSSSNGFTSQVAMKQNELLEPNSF
Sequence of ELF4 (Q99607 whole entry): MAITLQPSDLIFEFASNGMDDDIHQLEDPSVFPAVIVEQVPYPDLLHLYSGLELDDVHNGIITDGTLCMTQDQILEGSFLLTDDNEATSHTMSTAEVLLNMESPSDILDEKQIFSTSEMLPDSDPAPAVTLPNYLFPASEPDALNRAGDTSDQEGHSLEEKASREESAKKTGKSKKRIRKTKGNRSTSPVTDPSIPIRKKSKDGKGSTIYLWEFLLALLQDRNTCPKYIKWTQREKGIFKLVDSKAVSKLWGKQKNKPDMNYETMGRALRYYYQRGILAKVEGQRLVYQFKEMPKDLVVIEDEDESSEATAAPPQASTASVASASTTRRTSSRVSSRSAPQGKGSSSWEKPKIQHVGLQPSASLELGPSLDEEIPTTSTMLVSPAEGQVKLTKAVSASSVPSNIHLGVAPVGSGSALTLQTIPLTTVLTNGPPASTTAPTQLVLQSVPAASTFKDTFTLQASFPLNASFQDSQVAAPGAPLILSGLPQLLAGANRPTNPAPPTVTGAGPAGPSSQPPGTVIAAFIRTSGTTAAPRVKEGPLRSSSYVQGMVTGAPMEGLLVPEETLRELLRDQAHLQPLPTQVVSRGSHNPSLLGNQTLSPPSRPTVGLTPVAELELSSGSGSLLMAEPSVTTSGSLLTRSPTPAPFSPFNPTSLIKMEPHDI
Sequence of ETV5 (P41161 whole entry): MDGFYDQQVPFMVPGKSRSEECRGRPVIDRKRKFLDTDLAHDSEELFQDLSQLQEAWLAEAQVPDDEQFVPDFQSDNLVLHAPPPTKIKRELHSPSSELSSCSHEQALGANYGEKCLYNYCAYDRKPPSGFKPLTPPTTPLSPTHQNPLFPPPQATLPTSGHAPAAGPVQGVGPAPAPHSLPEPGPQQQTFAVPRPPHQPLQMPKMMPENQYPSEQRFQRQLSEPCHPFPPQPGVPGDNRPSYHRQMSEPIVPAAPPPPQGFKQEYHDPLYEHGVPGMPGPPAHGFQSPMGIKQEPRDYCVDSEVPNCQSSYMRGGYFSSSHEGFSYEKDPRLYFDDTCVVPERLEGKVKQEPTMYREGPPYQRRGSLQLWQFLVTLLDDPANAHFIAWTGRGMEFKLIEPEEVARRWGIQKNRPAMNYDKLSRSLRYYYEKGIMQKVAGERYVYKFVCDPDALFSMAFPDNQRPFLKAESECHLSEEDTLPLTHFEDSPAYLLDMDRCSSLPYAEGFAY
Sequence of HSF1 (Q00613 whole entry): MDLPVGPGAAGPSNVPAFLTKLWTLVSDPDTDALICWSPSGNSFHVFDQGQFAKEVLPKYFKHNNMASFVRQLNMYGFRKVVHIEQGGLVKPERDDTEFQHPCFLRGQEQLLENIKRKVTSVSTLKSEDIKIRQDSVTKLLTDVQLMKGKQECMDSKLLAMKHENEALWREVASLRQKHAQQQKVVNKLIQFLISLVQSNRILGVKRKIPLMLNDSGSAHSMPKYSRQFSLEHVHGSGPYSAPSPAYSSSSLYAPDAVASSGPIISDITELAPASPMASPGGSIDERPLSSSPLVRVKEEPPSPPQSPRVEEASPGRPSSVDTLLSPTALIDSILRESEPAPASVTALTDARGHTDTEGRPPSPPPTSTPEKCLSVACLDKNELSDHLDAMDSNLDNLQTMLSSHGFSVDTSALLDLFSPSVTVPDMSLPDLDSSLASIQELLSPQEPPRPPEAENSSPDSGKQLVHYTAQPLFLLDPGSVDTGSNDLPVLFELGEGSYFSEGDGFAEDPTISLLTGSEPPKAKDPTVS

Turning to TCTAAC, the binding signal with FLI1 is 1.18 fold enrichment (6-mer frequency, TF over GST control); with ELK1 it was 1.28 fold enrichment (6-mer frequency, TF over GST control); with GABPA, 1.16 fold enrichment (6-mer frequency, TF over GST control); in the test with ERG it was 1.22 fold enrichment (6-mer frequency, TF over GST control); with ELF1, 1.21 fold enrichment (6-mer frequency, TF over GST control); in the test with EHF, 1.16 fold enrichment (6-mer frequency, TF over GST control). Besides, the binding signal was 1.13 fold enrichment (6-mer frequency, TF over GST control) with SPI1; 1.19 fold enrichment (6-mer frequency, TF over GST control) in the test with SPIB; 1.16 fold enrichment (6-mer frequency, TF over GST control) with ELK3; 1.23 fold enrichment (6-mer frequency, TF over GST control) with FEV; 1.21 fold enrichment (6-mer frequency, TF over GST control) with ETV5; 1.25 fold enrichment (6-mer frequency, TF over GST control) with HSF1. The binding signal with SPIC was 1.07 fold enrichment (6-mer frequency, TF over GST control); with ELF4 it was 1.22 fold enrichment (6-mer frequency, TF over GST control); with ELK4, 1.2 fold enrichment (6-mer frequency, TF over GST control); with ETV2, 1.12 fold enrichment (6-mer frequency, TF over GST control); with ELF3, 1.23 fold enrichment (6-mer frequency, TF over GST control); with CRX, 1.24 fold enrichment (6-mer frequency, TF over GST control). Further, the binding signal with ETV1 was 1.16 fold enrichment (6-mer frequency, TF over GST control).
